From PubChem
Most compounds without a hit are left out; they make up all but 6.2% or so of the library.
Luc counter: blocks Kinase-Glo luciferase, a counter-screen artifact; Potency, µM (doses to about 38.3 µM), actives largely listed as inhibitors; actives 0.28% (n = 200,000); Kinase-Glo luciferase, ATP luminescence, 8 min; also: nearly all actives have a fitted effect of over 60% in size
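Compounds were added to a substrate mix at pH 7.2 (50 mM imidazole, 10 uM ATP, within the enzyme's linear range), followed by Kinase-Glo detection reagent; luminescence was measured after 8 minutes at ambient temperature.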
RORgamma inh: ROR gamma (mouse) transcription inhibition; actives 5.4% (n = 310,000); Potency, µM (doses to about 53.6 µM), usual class: inhibitors; Drosophila S2 Gal4-RORgamma UAS-luciferase reporter, 20 h; AID 2551; also: nearly all actives have a fitted effect of over 60% in size
Target sequence (P51450 whole entry, looked up, the tested form may be a part): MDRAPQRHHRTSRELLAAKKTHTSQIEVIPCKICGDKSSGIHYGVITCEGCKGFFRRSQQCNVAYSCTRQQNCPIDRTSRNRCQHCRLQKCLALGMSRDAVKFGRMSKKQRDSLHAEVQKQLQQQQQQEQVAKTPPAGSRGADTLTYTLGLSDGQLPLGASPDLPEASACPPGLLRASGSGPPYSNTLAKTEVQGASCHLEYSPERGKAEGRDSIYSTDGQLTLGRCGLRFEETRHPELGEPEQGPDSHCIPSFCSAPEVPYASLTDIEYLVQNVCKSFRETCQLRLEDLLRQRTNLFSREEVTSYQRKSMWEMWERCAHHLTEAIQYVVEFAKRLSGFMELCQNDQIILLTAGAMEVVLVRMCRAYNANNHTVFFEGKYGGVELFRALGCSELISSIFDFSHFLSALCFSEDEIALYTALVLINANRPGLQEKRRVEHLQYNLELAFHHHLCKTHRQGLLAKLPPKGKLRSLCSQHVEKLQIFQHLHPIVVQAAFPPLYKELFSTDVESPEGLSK
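Drosophila S2 cells stably expressing Gal4-DBD/mouse RORγ fusion under metallothionein promoter plus UAS-luciferase; compound 1 h, then 700 uM CuSO4 induction for 20 h at ambient temperature; inhibition read as reduced luminescence.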
VP16 counter: counter-screen for ROR gamma inhibitors: Gal4-VP16 reporter. Drosophila S2 Gal4-VP16 UAS-luciferase, luminescence, 20 h. Potency, µM (top dose mostly 53.6 µM), most hits filed as inhibitors. actives 3.5% (n = 310,000). AID 2546;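 also: Gal4-VP16 expression switched on by copper sulfate through the metallothionein promoter; nearly all actives have a fitted effect of over 50% in size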
A number is an active result; 0 = inactive; ? = inconclusive; - = no result given; ! = not confirmed by another sample; [ ] = remark or other dose. Calls follow the shape of the dose curve; as a rule, active = well fitted curve in the direction sought with a large enough effect; inconclusive = small, poorly fitted or top-dose-only effect, or another doubt; inactive = no such curve, though single readings can be large; an effect the other way counts as inactive or inconclusive.

SMILES	Luc counter	RORgamma inh	VP16 counter
N#Cc1ccc(CN2CC3(CCN(C(=O)c4cnccn4)CC3)C2)cc1	0	0	0
S=c1[nH]nc(-c2ccncc2)n1/N=C/c1cccc2ccccc12	0	0	0
CCOCCCNC(=O)C(c1ccc(C)cc1)N(Cc1cccs1)C(=O)CNC(C)=O (configuration not stated)	0	0	0
O=C(c1ccc(N2CCOCC2)c([N+](=O)[O-])c1)N1CCCCC1	-	0	0
COc1cccc(/C=N/NC(=O)CNC(=O)c2cccnc2)c1O	-	17.8µM	0
O=[N+]([O-])c1ccc(OCc2cnc(Cl)s2)c([N+](=O)[O-])c1	0	?	0[10 µM]
N#Cc1c(N)n(CCCN2CCOCC2)c2nc3ccccc3nc12	0	0	0
O=[N+]([O-])c1cccc(-c2nc(-c3ccccn3)no2)c1	-	11µM	?
Cc1ccc(C)c(N2CCN(C(=O)c3csc4ccccc34)CC2)c1	0	?	0
O=C(c1ccccc1Nc1ccc(SC(F)F)cc1)N1CCCCCC1	0	0	0
CC(NC(=O)COC(=O)c1ccc([N+](=O)[O-])s1)c1ccccc1 (configuration not stated)	0	11µM	0
Fc1ccccc1C1c2cccn2CCN1C(=S)Nc1cccc(Br)c1 (configuration not stated)	0	12.6µM	?
O=C(/C=C/c1ccco1)NC(=S)Nc1ccc(Cl)cn1	0	8.9µM	?
CN(CC(=O)NC1CC(C)(C)NC(C)(C)C1)S(=O)(=O)c1cc(Cl)ccc1Cl	0	0	0
O=S(=O)(NCCc1ccccc1)c1ccccc1Br	-	0	0
CC(=O)Nc1cccc(OCc2ccc(F)cc2)c1	0	0	0
Cc1ccc(C2CC(=O)Nc3cc4c(cc32)OCO4)o1 (configuration not stated)	0	0	0
Brc1ccc(-c2cnc3n2CCCC3)cc1	0	?	?
CN(C)C(=O)c1ccc(-c2cncnc2N2CCNCC2)cc1	-	0	0
O=C(NC(=S)N1CCCC(C(F)(F)F)C1)c1ccc(F)cc1 (configuration not stated)	-	0.56µM	0.71µM
CNc1ccc(C(=O)Oc2cc(O/N=[N+](\[O-])N(C)C)c([N+](=O)[O-])cc2[N+](=O)[O-])cc1	-	0	0
Cc1cccc(CN2CCC(N3CC(C)OC(C)C3)CC2)c1 (configuration not stated)	-	0	0
S=C(NCCC(c1ccccc1)c1ccccc1)Nc1cccc(Cl)c1	0	5.01µM	15.8µM
CCCc1nn2c(=O)cc(COc3ccc(NC(=O)c4ccco4)cc3)nc2s1	-	0	0
CC(C)OCCCNC(=O)c1cc(-c2cccs2)nc2ccccc12	-	0	0
SMILES	Luc counter	RORgamma inh	VP16 counter
O=S(=O)(c1ccc2c(c1)OCCO2)N(Cc1ccc(F)cc1)Cc1nnc(-c2cccs2)o1	0	?	0
O=C(c1ccc(CNS(=O)(=O)c2ccc(Br)cc2)cc1)N1CCCCC1	-	0	0
O=C(Cn1c(-c2ccccc2)noc1=O)N1CCC(Cc2ccccc2)CC1	0	0	0
COc1cccc(NC(=S)NC2CC(C)(C)NC(C)(C)C2)c1	0	0	0
Cc1nc2ccccn2c1C(=O)NNS(=O)(=O)c1ccc(C(C)(C)C)cc1	0	0	15.8µM
O=C(NCc1cccnc1)c1nc(-c2ccccc2)n(-c2ccccc2)n1	-	0	0
COc1ccc(N2CCN(S(=O)(=O)CC34CCC(CC3=O)C4(C)C)CC2)cc1 (configuration not stated)	-	?	0
CN(Cc1cnccn1)Cc1cn(Cc2ccccc2)nc1-c1ccc2c(c1)OCO2	-	0	0
CCOC(=O)c1c(NC(=O)/C=C/C(=O)O)sc(C)c1-c1ccc(C(C)(C)C)cc1	0	11.2µM	?
Cc1ccc(OCCNCc2ccccc2)c(C)c1	-	0	0
COc1ccc(C(=O)N[C@H](C(=O)Nc2nc3ccccc3[nH]2)C(C)C)cc1	0	0	0
Fc1ccccc1CN(CCN1CCOCC1)C(=S)Nc1ccccc1Cl	0	?	?
Cc1cccc(N=C(N2CCOCC2)P(=O)(N2CCOCC2)N2CCOCC2)c1	0	0	0
O=C(Nc1nnc(-c2ccc(F)cc2)o1)c1ccc(S(=O)(=O)N2CCOCC2)cc1	-	0.63µM	0.71µM
COc1ccc(S(=O)(=O)Nc2cc(OC)cc3cccnc23)cc1	-	2.5µM	?
CC(C)(C)NC(=O)NCC1CCCC1NC(=O)NC(C)(C)C (configuration not stated)	-	0	0
Brc1cccc(/C=N/Nc2nn[nH]n2)c1	0	0	?
Cc1cc(C)nc(N/N=C/c2ccccc2)n1	0	?	0
O=C(Nc1cccc(Cl)c1N1CCCC1)c1ccc(Br)o1	0	?	0
Cc1n[nH]c(=S)n1/N=C/c1ccccc1	0	?	?
CC(C)c1ccc(O)c(NC(=S)NC(=O)c2cccnc2)c1	-	0.71µM	1.4µM
CC(C)(C)C(=O)NC(=S)NNC(=O)c1ccc(-c2ccccc2)cc1	0	?	16µM
CCOc1ccc(NC(=O)c2cnccn2)cc1	0	?	?
CC(=O)NC(=S)Nc1ccccc1N1CCCCC1	0	2.5µM	7.1µM
O=Cc1cccn1-c1cccnc1	0	0	0
SMILES	Luc counter	RORgamma inh	VP16 counter
N#Cc1cc(-c2ccccc2)nc(N2CCNCC2)n1	-	?	0
O=c1cnnc(N/N=C/c2ccccn2)[nH]1	-	0	0
COc1ncc2nc(-c3cn(C)c4ccccc34)c(=O)n(CCC#N)c2n1	-	0	0
OCCN1CCN(CC(O)COc2ccc3ccccc3c2)CC1 (configuration not stated)	0	0	0
C=CCn1ccc(=NC=C(C#N)C#N)c2ccccc21	-	0	0
CC(C)N1CCc2c(sc(NC(=O)CN3C(=O)c4ccccc4C3=O)c2C(N)=O)C1	0	0	0
COC(=O)[C@@H]1CC[C@H](C)[C@@H](c2ccc(C)cc2)N1C(=O)c1ccc(/C=N/O[C@@H](C)CN2CCCCc3nc(C)c(C)cc32)cc1	0	?	20µM
Cc1ccsc1/C=N/NC(=O)c1ccc2c(c1)OCCO2	-	1.4µM	0
CCn1nccc1C(=O)Nc1nc2ccccc2n1CCN1CCCCC1	0	15.8µM	?
Cc1cccc(/C=N/NC(=O)c2ccc3c(c2)OCCO3)c1O	-	3.5µM	2.5µM
Cc1nnc(N/N=C/c2ccccc2F)n1N	-	0	?
Cc1cc(C)c(COc2ccc(/C=N/n3c(C)n[nH]c3=S)cc2)c(C)c1	0	2.82µM	7.08µM
Nc1nonc1N/N=C/c1c(O)ccc2ccccc12	0	11µM	0
CCCn1c(SCC(=O)c2[nH]c(C)c(C(C)=O)c2C)n[nH]c1=O	-	0	0
CN1CCN(C(c2ccc(Cl)cc2)c2cc(Cl)c3cccnc3c2O)CC1 (configuration not stated)	-	3.2µM	1.4µM
Cc1ccc(C)n1-c1ccc(C(=O)NCC2CCCO2)cc1 (configuration not stated)	0	0	0
C[n+]1cccc(/C=N/Nc2nc(Cl)c(C#N)c(Cl)c2Cl)c1	-	0	0
O=S(=O)(c1cccs1)N1CCN(CC(O)COc2cc(Cl)ccc2Cl)CC1 (configuration not stated)	0	0	17.8µM
S=C(NCCN(C1CCCCC1)C1CCCC1)Nc1cccc(Cl)c1	-	17.8µM	?
CC(C)[C@H](NC(=O)NCc1ccc(F)cc1)C(=O)O	-	0	0
